Source: PubChem BioAssay (NCATS)
Inconclusive results are not listed. Active and inactive are the calls of the source. The call rests on the fitted dose curve; in most records, active means well fitted curve in the direction sought with a large enough effect; inconclusive means small, poorly fitted or top-dose-only effect, or another doubt; inactive means no such curve, though single readings can be large; an effect the other way counts as inactive or inconclusive.

What was measured:
[1] = MultiTox-Fluor Cytotoxicity Assay - LYMP1-002 - Dead Cells (AID 960);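 further: cells exposed to compound for 16 h at 37 °C; nearly all actives have a fitted effect of over 60% in size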
Summary of the method: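 LYMP1-002 cells 2500/well; 5 hr 37 C pre-incubation; compound 16 hr 37 C; MultiTox-Fluor reagent 60 min RT; dead-cell fluor Ex/Em 485/520. Norm. to DMSO (0%) vs 15 uM tetraoctylammonium bromide (100%); Hill AC50.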

[2] = MultiTox-Fluor Cytotoxicity Assay - LYMP1-003 - Dead Cells (AID 961);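 further: cells exposed to compound for 16 h at 37 °C; nearly all actives have a fitted effect of over 70% in size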
Summary of the method: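 LYMP1-003 lymphoblastoid, 2500 cells/well, 5 hr settle then 16 hr cpd at 37 C; MultiTox-Fluor reagent 60 min RT; Ex/Em 485/520 dead-cell signal; norm. DMSO = 0%, 15 uM tetraoctylammonium bromide = 100%; Hill AC50.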

[3] = MultiTox-Fluor Cytotoxicity Assay - LYMP1-003 - Live Cells (AID 962);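 further: cells exposed to compound for 16 hours at 37 °C; cytotoxic hits lower the live-cell protease signal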
Summary of the method: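 qHTS, 1536-well; 2500 cells/well LYMP1-003; 5 hr 37 C settle; cpd 16 hr 37 C; MultiTox-Fluor reagent 60 min RT; live-cell protease fluor. 405/510; Hill-fit AC50; tetraoctylammonium bromide pos. ctrl.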

[4] = Cell Viability - LYMP1-003 - Assay at 24 hr (AID 963)
Summary of the method: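 Cells seeded at 2500/well, 5 hr at 37 C; compounds added; 24 hr at 37 C; CellTiter-Glo added, 30 min room temperature; luminescence read. Decrease in ATP taken as cytotoxicity, AC50 from Hill modelling.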

[5] = Cell Viability - LYMP1-003 - Assay at 40 hr (AID 964); further: series mostly up to about 92 µM; nearly all actives have a fitted effect of over 60% in size
Summary of the method: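 Cells were seeded at 2500 per well and incubated 5 hr at 37 C. Compounds were added across a concentration series and left 40 hr at 37 C. CellTiter-Glo was added for 30 min at room temperature before luminescence reading.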

[6] = Cell Viability - LYMP2-004 (AID 966); further: nearly all actives have a fitted effect of over 65% in size
Summary of the method: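 Cells seeded 2500/well, rested 5 hr at 37 C, dosed across a concentration series, incubated 24 hr at 37 C, then CellTiter-Glo added for 30 min at room temperature and luminescence read. Hill fitting gave AC50.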

[7] = Cell Viability - LYMP2-009 (AID 968); further: series mostly up to about 92 µM; nearly all actives have a fitted effect of over 55% in size
[8] = Cell Viability - LYMP2-011 (AID 969); further: nearly all actives have a fitted effect of over 60% in size
Summary of the method: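 2500 cells/well, 5 hr 37 C; compound added, 24 hr 37 C; CellTiter-Glo 30 min RT; luminescence. qHTS concentration-response, Hill-equation AC50. Tetraoctylammonium bromide positive control.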

[9] = Cell Viability - LYMP2-013 (AID 970); further: series mostly up to about 92 µM; nearly all actives have a fitted effect of over 55% in size
Summary of the method: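 qHTS; 2500 lymphoblastoid cells/well; 5 hr 37 C settle; cpd 24 hr 37 C; CellTiter-Glo, 30 min RT; luminescence. AC50 = Hill fit.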

[10] = Cell Viability - LYMP2-015 (AID 971); further: nearly all actives have a fitted effect of over 55% in size
Summary of the method: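 Luminescent ATP read-out (CellTiter-Glo) served as the viability measure after lymphoblastoid cells were exposed to compounds for 24 hours at 37 C. Concentration-response data were fitted with the Hill equation to give AC50.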

[11] = Cell Viability - LYMP2-017 (AID 972); further: series mostly up to about 92 µM; nearly all actives have a fitted effect of over 55% in size
Summary of the method: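 2500 cells/well, 5 h 37 C; cpd 24 h 37 C in complete medium; CellTiter-Glo, 30 min RT; luminescence (ATP). AC50 via Hill fit, qHTS.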

[12] = Cell Viability - LYMP2-019 (AID 973); further: nearly all actives have a fitted effect of over 55% in size
Summary of the method: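 Luminescent ATP read-out (CellTiter-Glo, 30 min room temperature) served as the viability measure after 24 hr treatment of lymphoblastoid cells at 37 C. Concentration-response data were fitted to the Hill equation for AC50.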

[13] = Cell Viability - LYMP2-021 (AID 974)
Summary of the method: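 Plate 2500 lymphoblastoid cells per well and incubate 5 hr at 37 C. Add compounds over a concentration range and incubate 24 hr at 37 C. Add CellTiter-Glo, wait 30 min at room temperature, read luminescence.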

[14] = Cell Viability - LYMP2-023 (AID 975)
Summary of the method: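 2500 cells/well, 5 hr 37 C; cpd 24 hr 37 C; CellTiter-Glo, 30 min RT; luminescence. qHTS conc-response, Hill fit -> AC50. Pos ctrl tetraoctylammonium bromide.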

[15] = Cell Viability - LYMP2-002 (AID 977);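 further: series mostly up to about 92 µM; compound exposure lasted 24 h at 37 °C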
Summary of the method: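 Cytotoxicity is scored as concentration-dependent loss of cellular ATP in a human lymphoblastoid line after 24 hr compound treatment at 37 C. AC50 is obtained by modelling concentration-response data with the Hill equation.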

[16] = Cell Viability - LYMP2-006 (AID 978); further: series mostly up to about 92 µM; nearly all actives have a fitted effect of over 60% in size
Summary of the method: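 In this cytotoxicity screen, the human lymphoblastoid line grew in complete medium with test compounds for 24 hr at 37 C. Cellular ATP served as the viability signal.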

Measured: Potency

CCCCCCCCOC(=O)c1ccccc1C(=O)OCCCCCCCC
inactive: [1] | [2] | [3] | [4] | [5] | [6] | [7] | [8] | [9] | [10] | [11] | [12] | [13] | [14] | [15] | [16]

O=Cc1ccco1
inactive: [1] | [2] | [3] | [4] | [5] | [6] | [7] | [8] | [9] | [10] | [11] | [12] | [13] | [14] | [15] | [16]

COc1ccc2c(c1OC)C(=O)OC2C1c2cc3c(cc2CCN1C)OCO3 (stereo not given)
inactive: [1] | [2] | [3] | [4] | [5] | [6] | [7] | [8] | [9] | [10] | [11] | [12] | [13] | [14] | [15] | [16]

O=CC=O
inactive: [1] | [2] | [3] | [4] | [5] | [6] | [7] | [8] | [9] | [10] | [11] | [12] | [13] | [14] | [15] | [16]

COC1=CC(=O)O[C@@H](/C=C/c2ccccc2)C1
inactive: [1] | [2] | [3] | [4] | [5] | [6] | [7] | [8] | [9] | [10] | [11] | [12] | [13] | [14] | [15] | [16]
